For 28 compounds, Potency and outcome results are on record in PubChem BioAssay (NCATS).

Assay [1] deals with Cytochrome P450 3A4 (Homo sapiens) (UniProt P08684). Put plainly: qHTS Assay for Inhibitors and Substrates of Cytochrome P450 3A4 (AID 884). Further: nearly all actives have a fitted effect of over 50% in size. Further: potency means the concentration at half of the fitted maximal effect. A digest of the protocol:
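Luminescent readout of luciferin produced by CYP3A4 (20 nM) dealkylation of Luciferin-PPXE, 25 uM (its KM). NADPH-driven reaction ran 60 min at RT after 10 min compound preincubation; data scaled to 57 uM ketoconazole as 100% inhibition.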
Background: Quantitative high-throughput screening tests each substance at several concentrations.

For assay [2] the target is unchanged. Put plainly: qHTS Assay for Activators of Cytochrome P450 3A4 (AID 885). Further: nearly all actives have a fitted effect of over 65% in size. In a few lines: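 Human CYP3A4 dealkylates Luciferin-PPXE to luciferin, which luciferase detection converts to light. Substrate was at its KM (25uM), buffer 200mM KPO4, reaction 60 min at RT.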
For assay [3], the target named is Ubiquitin carboxyl-terminal hydrolase 1 (Homo sapiens) (UniProt O94782). Put plainly: Inhibitors of USP1/UAF1: Pilot qHTS (AID 504865). Further: nearly all actives have a fitted effect of over 35% in size. Further: potency means the concentration at half of the fitted maximal effect. A digest of the protocol: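 Enzyme-free wells gave the negative control, while test wells held 1nM USP1/UAF1 preincubated with compound for 15 min at room temperature. Ub-Rho at 150nM final started the reaction, and fluorescence at 480/540 nm was recorded kinetically.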
Ubiquitin carboxyl-terminal hydrolase 1 (Homo sapiens), sequence (O94782 whole entry, looked up): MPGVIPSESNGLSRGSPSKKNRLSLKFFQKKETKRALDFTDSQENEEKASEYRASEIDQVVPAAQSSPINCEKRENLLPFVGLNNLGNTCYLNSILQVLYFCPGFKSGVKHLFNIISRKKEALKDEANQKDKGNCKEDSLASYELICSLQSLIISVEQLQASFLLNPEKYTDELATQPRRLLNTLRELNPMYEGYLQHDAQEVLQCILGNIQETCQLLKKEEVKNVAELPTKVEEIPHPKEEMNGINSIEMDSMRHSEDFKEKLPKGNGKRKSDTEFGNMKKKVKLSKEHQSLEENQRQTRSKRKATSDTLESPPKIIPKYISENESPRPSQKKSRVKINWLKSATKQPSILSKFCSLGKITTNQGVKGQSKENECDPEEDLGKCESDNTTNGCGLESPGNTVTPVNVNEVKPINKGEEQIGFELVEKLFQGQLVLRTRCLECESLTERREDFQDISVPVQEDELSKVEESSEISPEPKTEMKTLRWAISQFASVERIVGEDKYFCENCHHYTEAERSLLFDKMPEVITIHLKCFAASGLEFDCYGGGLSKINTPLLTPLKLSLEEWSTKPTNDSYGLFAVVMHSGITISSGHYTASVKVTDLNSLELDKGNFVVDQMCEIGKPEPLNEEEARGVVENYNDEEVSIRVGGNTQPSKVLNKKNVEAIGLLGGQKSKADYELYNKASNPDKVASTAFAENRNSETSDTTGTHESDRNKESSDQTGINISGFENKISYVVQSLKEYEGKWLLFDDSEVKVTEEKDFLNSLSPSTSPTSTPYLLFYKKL

Assay [4] addresses DNA dC->dU-editing enzyme APOBEC-3G (Homo sapiens) (UniProt Q9HC16). Put plainly: qHTS for inhibitors of Vif-A3G interactions: Validation (AID 588379). In a few lines: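 Yellow fluorescence (Ex 488, Em 500-530) of Vif-coexpressing HeLa A3G-eYFP cells, scanned by Acumen cytometer, reports blocked A3G degradation. Cells plated at 700/well overnight at 37 deg C before compound addition, then a further overnight compound incubation at 37 deg C.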

Assay [5] can be described thus: Confirmation and Secondary Assay for Modulators of Hemoglobin Beta Chain Splicing at IVS2 654 locus (AID 910).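 Further: HeLa cells stably carrying EGFP split by mutant beta-globin IVS2-654 intron; per-well total GFP intensity by laser scanning cytometry after 2-day treatment.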 A digest of the protocol:
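Readout: per-well total peak green fluorescence (488 nm ex, 500–520 nm em) from objects 5–250 µm, reflecting correct splicing of an EGFP-654 reporter. Compounds were applied for 2 days at 37 °C to overnight-plated HeLa EGFP-654 cells; controls were DMSO and 500 nM IVS2-654 PNA.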

A short description of assay [6]: Confirmation and Secondary Assay for Modulators of Hemoglobin Beta Chain Splicing at IVS2 705 locus (AID 930).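 Further: HeLa cells stably expressing the EGFP-705 splicing reporter; GFP fluorescence per well restored by corrected splicing of the IVS2-705 intron in EGFP; series mostly up to about 46 µM.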 A digest of the protocol:
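First, HeLa EGFP-705 cells are seeded at 500/well in Optimem with 2% FCS and left overnight. Next, compound or DMSO is added for 2 days. Finally wells are laser-scanned and total peak GFP intensity scored.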

Records with an inconclusive call do not appear. The source made the active and inactive calls. The call rests on the fitted dose curve; in most records, active means well fitted curve in the direction sought with a large enough effect; inconclusive means small, poorly fitted or top-dose-only effect, or another doubt; inactive means no such curve, though single readings can be large; an effect the other way counts as inactive or inconclusive.

DNA dC->dU-editing enzyme APOBEC-3G (Homo sapiens), sequence (Q9HC16 whole entry, looked up): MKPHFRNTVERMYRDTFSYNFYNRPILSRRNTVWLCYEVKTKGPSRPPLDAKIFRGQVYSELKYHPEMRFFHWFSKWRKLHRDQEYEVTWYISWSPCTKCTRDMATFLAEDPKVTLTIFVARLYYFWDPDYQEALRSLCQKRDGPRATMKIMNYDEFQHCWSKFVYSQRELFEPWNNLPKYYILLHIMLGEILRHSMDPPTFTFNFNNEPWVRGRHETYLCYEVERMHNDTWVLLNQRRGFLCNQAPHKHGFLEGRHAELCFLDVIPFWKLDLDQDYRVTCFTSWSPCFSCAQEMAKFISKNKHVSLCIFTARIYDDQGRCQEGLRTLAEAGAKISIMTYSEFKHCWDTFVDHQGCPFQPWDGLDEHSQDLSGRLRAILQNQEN
Cytochrome P450 3A4 (Homo sapiens), sequence (P08684 whole entry, looked up): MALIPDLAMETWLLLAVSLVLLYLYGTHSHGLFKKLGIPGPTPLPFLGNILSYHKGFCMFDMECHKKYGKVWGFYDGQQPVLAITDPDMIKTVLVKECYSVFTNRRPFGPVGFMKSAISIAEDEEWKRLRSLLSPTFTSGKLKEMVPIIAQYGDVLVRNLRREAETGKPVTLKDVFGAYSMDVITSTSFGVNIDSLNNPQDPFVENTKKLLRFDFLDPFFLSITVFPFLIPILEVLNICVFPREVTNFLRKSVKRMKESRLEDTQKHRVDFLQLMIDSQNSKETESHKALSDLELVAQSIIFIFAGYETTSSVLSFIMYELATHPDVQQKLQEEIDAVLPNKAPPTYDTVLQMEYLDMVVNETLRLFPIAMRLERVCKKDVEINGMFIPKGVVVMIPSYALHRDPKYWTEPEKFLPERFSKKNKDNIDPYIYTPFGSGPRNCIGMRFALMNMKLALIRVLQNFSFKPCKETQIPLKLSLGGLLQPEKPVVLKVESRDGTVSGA

On to `c1ccc(-c2csc(-c3nc4ccccc4[nH]3)n2)cc1`, for which the Potency in assay [1] is 1.26 µM (active); in assay [3] it was 22.4 µM (active). In addition, the Potency entry in assay [2] is “inactive”.

As for `O=C1CC(c2ccccc2O)Oc2ccc(O)cc21` (centres undefined), the Potency result in assay [2], in assay [3] and in assay [4] was “inactive” in each case.

For the compound `Cc1csc(-c2nc3ccccc3n2C)n1`, the Potency in assay [1] is 31.6 µM (active). Also, the Potency result in assay [2], in assay [3] and in assay [4] was “inactive” in each case.

With `COc1ccc2c(=O)ccoc2c1`, the Potency entry in assay [1] and in assay [3] was “inactive” in each case. The call in assay [5] and in assay [6] was inactive.

With `CN(C)c1ccc(O)c2c1C[C@@H]1C[C@H]3C(N(C)C)C(=O)C(C(N)=O)=C(O)[C@@]3(O)C(=O)C1=C2O` (some centres undefined), the Potency entry in assay [2] and in assay [3] was “inactive” throughout. Also, the call in assay [5] and in assay [6] was inactive.

As to `C=C1CCC2C(CC2(C)C)C(=O)CCC1O` (centres undefined), the Potency in assay [1] is 2 µM (active). The Potency entry in assay [2] and in assay [3] was “inactive” throughout. The call in assay [5] and in assay [6] was inactive.

For `NC(Cc1cnc[nH]1)C(=O)Nc1ccc2ccccc2c1` (centres undefined), the Potency in assay [1] is 2.51 µM (active). Moreover, the Potency result in assay [2] and in assay [3] was “inactive” in each case. For the same compound, the result in assay [5] and in assay [6] was inactive.

For the compound `CC1(C)C=Cc2c(cc3occ(-c4ccc5c(c4)OCO5)c(=O)c3c2O)O1`, the Potency in assay [1] was 25.1 µM (active). Besides, the Potency entry in assay [2] and in assay [3] was “inactive” each time. Further, the compound was classed as inactive in assay [5] and in assay [6].

`C=C1C(=O)OC2C[C@@]3(C)CCCC(C)C3=CC12` (some centres undefined): the Potency in assay [1] is 7.94 µM (active). For the same compound, the Potency entry in assay [2] and in assay [3] was “inactive” throughout. The call in assay [5] and in assay [6] was inactive.

In the case of `CC1CCC2C(C)(C)C3CC12CC[C@]3(C)O` (some centres undefined), the Potency result in assay [1] and in assay [3] was “inactive” in each case. Besides, the compound was called inactive in assay [5] and in assay [6].

Turning to `COc1ccc(-c2oc3ccccc3c(=O)c2O)cc1`, the Potency result in assay [2], in assay [3] and in assay [4] was “inactive” throughout.

Turning to `CC(=O)OC1CC[C@@]2(C)C3CC[C@@]4(C)C(CC5O[C@@]6(CCC(C)CO6)C(C)C54)C3CC[C@@H]2C1` (some centres undefined), the Potency entry in assay [1] and in assay [3] was “inactive” throughout. Further, the compound was called inactive in assay [5] and in assay [6].

Take `COc1c2ccoc2c(OC)c2oc(=O)ccc12`: the Potency in assay [1] was 2 µM (active). The Potency result in assay [2] and in assay [3] was “inactive” in each case. In addition, the outcome in assay [6] was inactive.

As for `O=c1[nH]cnc2c1ncn2C1CC(O)C(CO)O1` (centres undefined), the Potency result in assay [1] and in assay [3] was “inactive” throughout. In addition, the compound was classed as inactive in assay [5] and in assay [6].

In the case of `COc1ccc2c(=O)c(-c3ccccc3)coc2c1`, the Potency entry in assay [2], in assay [3] and in assay [4] was “inactive” throughout.

Consider `CC1C(NC(=O)/C(=N/OC(C)(C)C(=O)O)c2csc(N)n2)C(=O)N1S(=O)(=O)O` (centres undefined), for which the Potency result in assay [1] and in assay [3] was “inactive” in each case. The compound was called inactive in assay [5] and in assay [6].

Turning to `OC[C@H]1O[C@@H](n2cnc3c(NCc4ccccc4)ncnc32)[C@H](O)[C@@H]1O`, the Potency result in assay [1] and in assay [3] was “inactive” in each case.

With `O[N+]1=CC=CCC1=S.On1ccccc1=S.[Zn]`, the Potency result in assay [1] and in assay [3] was “inactive” each time. For the same compound, the compound was classed as inactive in assay [5] and in assay [6].

With `NC(N)=N/N=C\c1c(Cl)cccc1Cl`, the Potency entry in assay [1] and in assay [3] was “inactive” each time. In addition, the compound was called inactive in assay [5] and in assay [6].

On to `COc1ccc2cc1Oc1ccc(cc1)CC1c3cc(c(OC)cc3CCN1C)Oc1c(OC)c(OC)cc3c1C(C2)N(C)CC3` (centres undefined), for which the Potency result in assay [1] and in assay [3] was “inactive” in each case. In addition, the call in assay [5] and in assay [6] was inactive.

With `CC(=O)OC(C)(C)C1Cc2cc3ccc(=O)oc3cc2O1` (centres undefined), the Potency result in assay [1] and in assay [3] was “inactive” throughout. The result in assay [5] and in assay [6] was inactive.

On to `OCC(O)C(O)C(O)C(O)C(O)CO` (centres undefined), for which the Potency entry in assay [1] and in assay [3] was “inactive” each time. The call in assay [5] and in assay [6] was inactive.

Consider `CC(=O)OC1CC(OC(C)=O)[C@]2(C)C(CC(OC(C)=O)[C@@]3(C)C4=CC(=O)OC(c5ccoc5)[C@]4(C)CCC32)C1(C)C` (some centres undefined), for which the Potency in assay [1] is 10 µM (active). Also, the Potency entry in assay [2] and in assay [3] was “inactive” each time. Besides, the outcome in assay [5] and in assay [6] was inactive.

As for `C[N+]1(C)C2CCC1CC(OC(=O)C(O)c1ccccc1)C2` (centres undefined), the Potency result in assay [1] and in assay [3] was “inactive” throughout. The compound was classed as inactive in assay [5] and in assay [6].

With `COC(=O)CC1C(C)(C)C(=O)C2CC3C4=CC(=O)OC(c5ccoc5)[C@]4(C)CCC3[C@@]1(C)C2=O` (some centres undefined), the Potency in assay [1] was 7.94 µM (active). For the same compound, the Potency entry in assay [2] and in assay [3] was “inactive” in each case. Further, in assay [6], the compound was classed as inactive.

For the compound `COc1c2ccoc2cc2oc(C)cc(=O)c12`, the Potency in assay [1] is 3.16 µM (active). The Potency result in assay [2] and in assay [3] was “inactive” in each case. For the same compound, in assay [6], the compound was classed as inactive.

For the compound `COc1cccc2oc(-c3ccccc3)cc(=O)c12`, the Potency entry in assay [2], in assay [3] and in assay [4] was “inactive” in each case.

With `COC(=O)CCC(C)C1CCC2C3C(C[C@H](O)C12C)C1(C)CC[C@@H](O)CC1C[C@H]3O` (some centres undefined), the Potency result in assay [2], in assay [3] and in assay [4] was “inactive” throughout.
